# Measurements from PubChem BioAssay (NCATS).
# Records with an inconclusive call do not appear. Unmarked numbers belong to inactive results. The source made the active and inactive calls. Calls come from the whole dose curve; as a rule, active = well fitted inhibition curve with a large enough effect; inconclusive = small, poorly fitted or top-dose-only effect; inactive = flat fitted curve, though single readings scatter.
# Tested on: CP291
# Test: qHTS profiling for inhibitors of Plasmodium falciparum proliferation (AID 504749); note: nearly all actives have a fitted effect of over 60% in size;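 for activity, negative = inhibition: 0% = DMSO vehicle and full inhibition = artemisinin control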
# Details: P. falciparum in erythrocytes, SYBR Green DNA, 72 h; series mostly up to 28.7 µM; activity, negative = inhibition: at the top concentration
# Method in brief: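 Readout was DNA-dye fluorescence from lysed cultures, ex 485/em 535 nm. Parasitized red cells had grown 72 h with compound; data scaled between 0.29 uM artemisinin and DMSO wells and corrected using vehicle-only plates.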
# Potency is the fitted concentration of half-maximal effect.
SMILES,"activity, negative = inhibition",Potency
CC(C)C(=O)Nc1ccc([N+](=O)[O-])c(C(F)(F)F)c1,-8.57%,–
NC(=O)NO,-10.2%,–
CCOC(=O)C(C)(C)Oc1ccc(Cl)cc1,-4.29%,–
CC(CCc1ccc(O)cc1)NCCc1ccc(O)c(O)c1 (centres undefined),0.792%,–
Cc1cn([C@H]2C[C@H](N=[N+]=[N-])[C@@H](CO)O2)c(=O)[nH]c1=O,-5.32%,–
Cc1cc(C(C)(C)C)c(O)c(C)c1CC1=NCCN1,-3.63%,–
NS(=O)(=O)c1cc2c(cc1Cl)NCNS2(=O)=O,-3.84%,–
CCOC(=O)c1ncn2c1CN(C)C(=O)c1cc(F)ccc1-2,-15.7%,–
COC(=O)Nc1nc2ccc(C(=O)c3cccs3)cc2[nH]1,-11.2%,–
Clc1ccc2nsnc2c1NC1=NCCN1,-8.97%,–
Cn1c(=O)c2c(ncn2C)n(C)c1=O,-1.17%,–
CC(C)Cc1ccc(C(C)C(=O)O)cc1 (centres undefined),2.34%,–
Cn1cnc2c1c(=O)[nH]c(=O)n2C,-11.3%,–
Cn1c(=O)c2[nH]cnc2n(C)c1=O,-1.93%,–
NCCCCCC(=O)O,-4.36% [at 12.8 µM],–
CC(C)(Oc1ccc(C2CC2(Cl)Cl)cc1)C(=O)O (centres undefined),-2.3%,–
CN1C(C(=O)Nc2ccccn2)=C(O)c2ccccc2S1(=O)=O,-10.1% [at 12.8 µM],–
N[C@@H](Cc1c[nH]c2ccc(O)cc12)C(=O)O,-1.16%,–
COc1cc2c(c(OC)c1OC)-c1ccc(OC)c(=O)cc1[C@@H](NC(C)=O)CC2,-9.14%,–
Cc1cc(C(C)(C)C)cc(C)c1CC1=NCCN1,-17.1% [at 12.8 µM],–

SMILES,"activity, negative = inhibition",Potency
Cc1cnc(C(=O)NCCc2ccc(S(=O)(=O)NC(=O)NC3CCCCC3)cc2)cn1,-4.05%,–
CN1CCN2c3ccccc3Cc3ccccc3C2C1 (centres undefined),-23.3%,–
Nc1nnc(-c2cccc(Cl)c2Cl)c(N)n1,-4.21%,–
CC[N+](CC)(CC)CCOc1cccc(OCC[N+](CC)(CC)CC)c1OCC[N+](CC)(CC)CC,1.11%,–
Cc1ccc(C(=O)Nc2ccc(S(=O)(=O)O)c3cc(S(=O)(=O)O)cc(S(=O)(=O)O)c23)cc1NC(=O)c1cccc(NC(=O)Nc2cccc(C(=O)Nc3cc(C(=O)Nc4ccc(S(=O)(=O)O)c5cc(S(=O)(=O)O)cc(S(=O)(=O)O)c45)ccc3C)c2)c1,-16%,–
CS(=O)(=O)Nc1ccc([N+](=O)[O-])cc1Oc1ccccc1,-4.36% [at 12.8 µM],–
CC(=O)OCC(CCn1cnc2cnc(N)nc21)COC(C)=O,-1.42%,–
C[C@](N)(Cc1ccc(O)c(O)c1)C(=O)O,-4.73%,–
COc1ccccc1OCC(O)CN1CCN(CC(=O)Nc2c(C)cccc2C)CC1 (centres undefined),0.117%,–
Cc1cn([C@H]2C=C[C@@H](CO)O2)c(=O)[nH]c1=O,2.58%,–
Clc1ccccc1C(c1ccccc1)(c1ccccc1)n1ccnc1,–,2.03 µM (active)
CC(C)(C)C(=O)Oc1ccc(S(=O)(=O)Nc2ccccc2C(=O)NCC(=O)O)cc1,-0.682%,–
NC(=O)OCC(COC(N)=O)c1ccccc1,-5.87%,–
COc1ccccc1N1CCN(CC(O)COc2cccc3ccccc23)CC1 (centres undefined),-12.8%,–
O=c1c(-c2ccc(O)cc2)coc2cc(O)cc(O)c12,-9.05%,–
CCCNCC(O)COc1ccccc1C(=O)CCc1ccccc1 (centres undefined),–,4.26 µM (active)
NCCc1cnc[nH]1,4.37%,–
CN(C)c1nc(N(C)C)nc(N(C)C)n1,0.538% [at 12.8 µM],–
CC(C)NCC(O)c1ccc(O)c(O)c1 (centres undefined),0.305%,–
